# Assay results taken from PubChem BioAssay AID1159580 (chemical genetic matrix, 2015).
# The whole screen tested about 5,500 compounds, of which about 2,000 (36%) were called active. Roughly 18% stayed inconclusive and do not appear here. This is one part of the list. Values without a mark were called inactive. Cut-off read from the data, not from the text of the source: active = normalized growth mostly below about 0.91 (no sharp cut-off); inconclusive = no clear call, values can overlap the other calls; inactive = mostly above about 0.92.
# Assay: chemical genetic growth profiling, strain panel (AID 1159580);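 note: tested at 20 µM; growth read once vehicle control cultures reached saturation at 30 °C; 1 = growth at the plate median or of vehicle wells; lower values mean less growth of the strain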
# Conditions: S. cerevisiae deletion strains, growth OD
# [1] = locus YHR030C, strain SLT2, stronger effect = lower value
# [2] = locus YHR079C, strain IRE1, stronger effect = lower value
# [3] = locus YJL095W, strain BCK1, stronger effect = lower value
# [4] = locus YJR066W, strain TOR1, stronger effect = lower value
# [5] = locus YLR113W, strain HOG1, stronger effect = lower value
# [6] = locus YNL183C, strain NPR1, stronger effect = lower value
# [7] = locus YOR231W, strain MKK1, stronger effect = lower value
# [8] = locus YPL256C, strain CLN2, stronger effect = lower value
compound,measurement,setting,value
Cc1cc(OC(=O)N2CCCCC2)c(C(C)C)cc1[N+](C)(C)C,normalized growth,"locus YAL021C, strain ccr4, stronger effect = lower value",0.994
same,normalized growth,"locus YAL026C, strain drs2, stronger effect = lower value",1.03
same,normalized growth,"locus YAL030W, strain snc1, stronger effect = lower value",1.01
same,normalized growth,"locus YBL061C, strain skt5, stronger effect = lower value",1.01
same,normalized growth,"locus YBR009C, strain hhf1, stronger effect = lower value",0.992
same,normalized growth,"locus YBR023C, strain chs3, stronger effect = lower value",1.01
same,normalized growth,"locus YBR171W, strain sec66, stronger effect = lower value",1.01
same,normalized growth,"locus YBR231C, strain swc5, stronger effect = lower value",1.02
same,normalized growth,"locus YBR279W, strain paf1, stronger effect = lower value",1.01
same,normalized growth,"locus YCL011C, strain gbp2, stronger effect = lower value",0.998
same,normalized growth,"locus YCL016C, strain dcc1, stronger effect = lower value",0.987
same,normalized growth,"locus YCL069W, strain vba3, stronger effect = lower value",1
same,normalized growth,"locus YCR088W, strain abp1, stronger effect = lower value",1.01
same,normalized growth,"locus YDL005C, strain med2, stronger effect = lower value",1.02
same,normalized growth,"locus YDL040C, strain nat1, stronger effect = lower value",1.01
same,normalized growth,"locus YDR001C, strain nth1, stronger effect = lower value",1.01
same,normalized growth,"locus YDR069C, strain doa4, stronger effect = lower value",1.03
same,normalized growth,"locus YDR137W, strain rgp1, stronger effect = lower value",1.03
same,normalized growth,"locus YDR159W, strain sac3, stronger effect = lower value",1.06
same,normalized growth,"locus YDR195W, strain ref2",0.997
same,normalized growth,"locus YDR297W, strain sur2, stronger effect = lower value",1.01
same,normalized growth,"locus YDR334W, strain swr1, stronger effect = lower value",1
same,normalized growth,"locus YDR335W, strain msn5, stronger effect = lower value",1.01
same,normalized growth,"locus YDR392W, strain spt3, stronger effect = lower value",0.995
same,normalized growth,"locus YEL003W, strain gim4, stronger effect = lower value",1.01
same,normalized growth,"locus YEL037C, strain rad23, stronger effect = lower value",1
same,normalized growth,"locus YEL061C, strain CIN8 (second series), stronger effect = lower value",1.01
same,normalized growth,"locus YER015W, strain faa2, stronger effect = lower value",1
same,normalized growth,"locus YER016W, strain bim1, stronger effect = lower value",1.01
same,normalized growth,"locus YER111C, strain swi4, stronger effect = lower value",1.01
same,normalized growth,"locus YER155C, strain BEM2 (second series), stronger effect = lower value",0.998
same,normalized growth,"locus YFR010W, strain ubp6, stronger effect = lower value",1.02
same,normalized growth,"locus YGL167C, strain pmr1, stronger effect = lower value",1.01
same,normalized growth,"locus YGL173C, strain kem1, stronger effect = lower value",1.02
same,normalized growth,"locus YGL227W, strain vid30, stronger effect = lower value",0.999
same,normalized growth,"locus YGL240W, strain doc1, stronger effect = lower value",1.02
same,normalized growth,"locus YGL253W, strain hxk2, stronger effect = lower value",1.01
same,normalized growth,"locus YHR013C, strain ard1, stronger effect = lower value",0.995
same,normalized growth,"locus YHR027C, strain rpn1, stronger effect = lower value",1.01
same,normalized growth,[1],1
same,normalized growth,[2],1.01
same,normalized growth,"locus YHR142W, strain chs7, stronger effect = lower value",0.986
same,normalized growth,"locus YJL092W, strain hpr5, stronger effect = lower value",1.01
same,normalized growth,"locus YJL095W, strain BCK1 (second series), stronger effect = lower value",1
same,normalized growth,[3],1.01
same,normalized growth,"locus YJL115W, strain asf1, stronger effect = lower value",1.02
same,normalized growth,"locus YJL129C, strain trk1, stronger effect = lower value",1.03
same,normalized growth,"locus YJL154C, strain vps35, stronger effect = lower value",1.01
same,normalized growth,"locus YJL164C, strain tpk1, stronger effect = lower value",1
same,normalized growth,"locus YJL166W, strain qcr8, stronger effect = lower value",1.05
same,normalized growth,[4],0.911
same,normalized growth,"locus YKL160W, strain elf1, stronger effect = lower value",0.988
same,normalized growth,"locus YKR026C, strain gcn3, stronger effect = lower value",1
same,normalized growth,"locus YKR091W, strain srl3, stronger effect = lower value",1
same,normalized growth,"locus YLL001W, strain dnm1, stronger effect = lower value",1
same,normalized growth,"locus YLL026W, stronger effect = lower value",1.03
same,normalized growth,"locus YLL041C, strain sdh2, stronger effect = lower value",1.03
same,normalized growth,"locus YLR027C, strain aat2, stronger effect = lower value",1.01
same,normalized growth,[5],1
same,normalized growth,"locus YLR221C, strain rsa3, stronger effect = lower value",1.01
same,normalized growth,"locus YLR258W, strain gsy2, stronger effect = lower value",0.987
same,normalized growth,"locus YLR262C, strain YPT6 (second series), stronger effect = lower value",1.03
same,normalized growth,"locus YLR320W, strain mms22, stronger effect = lower value",1.02
same,normalized growth,"locus YLR342W, strain FKS1, stronger effect = lower value",1.01
same,normalized growth,"locus YLR357W, strain rsc2, stronger effect = lower value",1.06
same,normalized growth,"locus YLR370C, strain arc18, stronger effect = lower value",0.989
same,normalized growth,"locus YLR384C, strain iki3, stronger effect = lower value",0.999
same,normalized growth,"locus YML120C, strain ndi1, stronger effect = lower value",1
same,normalized growth,"locus YMR058W, strain fet3, stronger effect = lower value",1.02
same,normalized growth,"locus YMR125W, strain sto1, stronger effect = lower value",1.01
same,normalized growth,"locus YMR129W, stronger effect = lower value",1.01
same,normalized growth,"locus YMR205C, strain PFK2, stronger effect = lower value",1.02
same,normalized growth,"locus YMR231W, strain pep5, stronger effect = lower value",1.01
same,normalized growth,"locus YNL071W, strain lat1, stronger effect = lower value",1.01
same,normalized growth,[6],0.949
same,normalized growth,"locus YNL209W, strain ssb2, stronger effect = lower value",1
same,normalized growth,"locus YNL248C, strain rpa49, stronger effect = lower value",1.02
same,normalized growth,"locus YNL322C, strain KRE1 (second series), stronger effect = lower value",1
same,normalized growth,"locus YNR049C, strain mso1, stronger effect = lower value",1.01
same,normalized growth,"locus YOR001W, strain rrp6, stronger effect = lower value",1.04
same,normalized growth,"locus YOR070C, strain gyp1, stronger effect = lower value",1
same,normalized growth,"locus YOR080W, strain dia2, stronger effect = lower value",1.01
same,normalized growth,"locus YOR083W, strain WHI5, stronger effect = lower value",0.975
same,normalized growth,"locus YOR106W, strain vam3, stronger effect = lower value",0.99
same,normalized growth,[7],0.999
same,normalized growth,"locus YOR265W, strain rbl2, stronger effect = lower value",0.98
same,normalized growth,"locus YOR270C, strain vph1, stronger effect = lower value",1.08
same,normalized growth,"locus YOR290C, strain snf2, stronger effect = lower value",0.988
same,normalized growth,"locus YPL051W, strain arl3, stronger effect = lower value",1.01
same,normalized growth,"locus YPL078C, strain atp4, stronger effect = lower value",0.99
same,normalized growth,"locus YPL106C, strain sse1, stronger effect = lower value",1.01
same,normalized growth,"locus YPL240C, strain hsp82, stronger effect = lower value",1.01
same,normalized growth,[8],0.978
Cc1c(C(=O)N2CCCCC2)cc(-c2ccccc2)n1-c1ccccc1,normalized growth,"locus YAR019C, strain CDC15, stronger effect = lower value",0.964
same,normalized growth,"locus YBL105C, strain PKC1, stronger effect = lower value",0.975
same,normalized growth,"locus YBR135W, strain CKS1, stronger effect = lower value",0.969
same,normalized growth,"locus YBR136W, strain MEC1, stronger effect = lower value",0.969
same,normalized growth,"locus YBR160W, strain CDC28, stronger effect = lower value",0.959
same,normalized growth,"locus YDL017W, strain CDC7, stronger effect = lower value",0.973
same,normalized growth,"locus YDL028C, strain MPS1, stronger effect = lower value",0.946
same,normalized growth,"locus YDL101C, strain DUN1, stronger effect = lower value",0.969
same,normalized growth,"locus YDL108W, strain KIN28, stronger effect = lower value",0.968
same,normalized growth,"locus YDL132W, strain cdc53, stronger effect = lower value",0.973
same,normalized growth,"locus YDL214C, strain PRR2, stronger effect = lower value",0.908
same,normalized growth,"locus YDR052C, strain DBF4, stronger effect = lower value",0.983
same,normalized growth,"locus YDR054C, strain cdc34, stronger effect = lower value",0.968
same,normalized growth,"locus YDR226W, strain ADK1, stronger effect = lower value",0.962
same,normalized growth,"locus YDR477W, strain SNF1, stronger effect = lower value",0.908
same,normalized growth,"locus YER123W, strain YCK3, stronger effect = lower value",0.896
same,normalized growth,"locus YER133W, strain GLC7, stronger effect = lower value",0.924
same,normalized growth,"locus YFL009W, strain cdc4, stronger effect = lower value",0.952
same,normalized growth,"locus YFL029C, strain CAK1, stronger effect = lower value",0.967
same,normalized growth,"locus YFR003C, strain YPI1, stronger effect = lower value",0.976
same,normalized growth,"locus YFR019W, strain FAB1, stronger effect = lower value",0.944
same,normalized growth,"locus YFR028C, strain CDC14, stronger effect = lower value",0.968
same,normalized growth,"locus YGR040W, strain KSS1, stronger effect = lower value",0.897
same,normalized growth,"locus YGR052W, strain FMP48, stronger effect = lower value",0.947
same,normalized growth,"locus YGR092W, strain DBF2, stronger effect = lower value",0.855
same,normalized growth,[1],0.676 (active)
same,normalized growth,[2],0.822
same,normalized growth,"locus YHR082C, strain KSP1, stronger effect = lower value",0.901
same,normalized growth,"locus YHR205W, strain SCH9, stronger effect = lower value",0.828
same,normalized growth,"locus YIL147C, strain SLN1, stronger effect = lower value",0.951
same,normalized growth,[3],0.837
same,normalized growth,"locus YJL128C, strain PBS2, stronger effect = lower value",0.922
same,normalized growth,"locus YJL157C, strain FAR1, stronger effect = lower value",0.933
same,normalized growth,"locus YJR016C, strain ILV3, stronger effect = lower value",0.975
same,normalized growth,"locus YJR066W, strain TOR1 (second series), stronger effect = lower value",0.912
same,normalized growth,[4],0.843
same,normalized growth,"locus YKL048C, strain ELM1, stronger effect = lower value",0.928
same,normalized growth,"locus YKL067W, strain YNK1, stronger effect = lower value",0.916
same,normalized growth,"locus YKL101W, strain HSL1, stronger effect = lower value",0.884
same,normalized growth,"locus YKL193C, strain SDS22, stronger effect = lower value",0.969
same,normalized growth,"locus YKL203C, strain TOR2, stronger effect = lower value",0.981
same,normalized growth,[5],0.787 (active)
same,normalized growth,"locus YLR133W, strain CKI1, stronger effect = lower value",0.921
same,normalized growth,"locus YLR403W, strain SFP1, stronger effect = lower value",0.905
same,normalized growth,"locus YML070W, strain DAK1, stronger effect = lower value",0.898
same,normalized growth,"locus YMR001C, strain CDC5, stronger effect = lower value",0.944
same,normalized growth,"locus YMR205C, strain PFK2 (second series), stronger effect = lower value",0.934
same,normalized growth,"locus YMR277W, strain FCP1, stronger effect = lower value",0.943
same,normalized growth,"locus YNL006W, strain LST8, stronger effect = lower value",0.965
same,normalized growth,"locus YNL020C, strain ARK1, stronger effect = lower value",0.921
same,normalized growth,"locus YNL161W, strain CBK1, stronger effect = lower value",0.972
same,normalized growth,[6],0.942
same,normalized growth,"locus YNL207W, strain RIO2, stronger effect = lower value",0.974
same,normalized growth,"locus YNL222W, strain SSU72, stronger effect = lower value",0.949
same,normalized growth,"locus YNL307C, strain MCK1 (second series), stronger effect = lower value",0.881
same,normalized growth,"locus YOL078W, strain AVO1, stronger effect = lower value",0.974
same,normalized growth,"locus YOL136C, strain PFK27, stronger effect = lower value",0.88
same,normalized growth,"locus YOR061W, strain CKA2, stronger effect = lower value",0.918
same,normalized growth,"locus YOR119C, strain RIO1, stronger effect = lower value",0.932
same,normalized growth,[7],0.823
same,normalized growth,"locus YOR329C, strain SCD5, stronger effect = lower value",0.977
same,normalized growth,"locus YPL031C, strain PHO85, stronger effect = lower value",0.891
same,normalized growth,"locus YPL153C, strain RAD53, stronger effect = lower value",0.91
same,normalized growth,"locus YPL204W, strain HRR25, stronger effect = lower value",0.899
same,normalized growth,"locus YPL209C, strain IPL1, stronger effect = lower value",0.974
same,normalized growth,[8],0.8 (active)
same,normalized growth,"locus YPR025C, strain CCL1, stronger effect = lower value",0.981
same,normalized growth,"locus YPR106W, strain ISR1, stronger effect = lower value",0.958
same,normalized growth,"locus YPR111W, strain DBF20, stronger effect = lower value",0.94
same,normalized growth,"strain NNK1, stronger effect = lower value",0.962
same,normalized growth,"strain TSCII, stronger effect = lower value",0.96
